We go through 39 molecules from PubChem BioAssay (NCATS).

Records with an inconclusive call do not appear. Where a call stands in place of a potency, no number is given. Active and inactive are the calls of the source. Calls follow the shape of the dose curve; as a rule, active = well fitted inhibition curve with a large enough effect; inconclusive = small, poorly fitted or top-dose-only effect; inactive = flat fitted curve, though single readings scatter.
Potency is read from the fitted curve at half-maximal effect.

This assay is described as follows: P-glycoprotein substrates identified in KB-8-5-11 adenocarcinoma cell line, qHTS therapeutic library screen (AID 1346987). Also: nearly all actives have a fitted effect of over 65% in size. The following applies: KB-8-5-11 (P-gp overexpressing) viability, CellTiter-Glo, 72 h; series mostly up to 44.5 µM. A digest of the protocol: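 In this qHTS, P-gp-rich KB-8-5-11 cells received library compounds across a concentration range. Viability was quantified by luminescence after 72 h at 37 degree C.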
For `COc1ccc(-c2ccc3c(N4CCOCC4C)nc(N4CCOCC4C)nc3n2)cc1CO` (centres undefined), the Potency was 0.0731 µM (active).
In the case of `CCc1c[nH]c2ncnc(N3CC[C@](N)(CNC(=O)c4ccc(F)cc4F)C3)c12`, the Potency result was “inactive”.
Consider `Cn1cc(-c2ccc(S(=O)(=O)n3ccc(/C=C/C(=O)Nc4ccccc4N)c3)cc2)cn1`, for which the Potency is 2.59 µM (active).
In the case of `COc1ccccc1OCCNCC(O)CCOc1cccc2[nH]c3ccccc3c12` (centres undefined), the Potency is 18.4 µM (active).
`S=C(c1ccc(-c2ccc(Cl)c(Cl)c2)o1)N1CCCCC1`: the Potency result is “inactive”.
As for `C=C(C(=O)OC[C@H]1O[C@@H](OC(=O)/C=C/c2ccccc2)[C@H](O)[C@@H](O)[C@@H]1O)C(O)CO` (some centres undefined), the entry is “inactive”; as for `Cn1nnnc1SCC1=C(C(=O)O)N2C(=O)[C@@H](NC(=O)[C@H](OC=O)c3ccccc3)[C@H]2SC1`, “inactive”; as for `O=C(CO)[C@@H](O)[C@H](O)[C@H](O)CO`, “inactive”.
The same measure for `CC(=O)O[C@H]1C[C@@H]2CC[C@@H]3[C@H](CC[C@@]4(C)[C@H]3C[C@H](N3CC[N+](C)(C)CC3)[C@@H]4OC(C)=O)[C@@]2(C)C[C@@H]1N1CC[N+](C)(C)CC1`: “inactive”; for `COc1ccc([C@H]2OC[C@H]3O[C@@H](O[C@H]4[C@@H]2NC[C@@H]4O)[C@H](O)[C@H]3O)cc1`: 1.61 µM (active).
Consider `CS(=O)(=O)NC(=O)CCC/C=C\C[C@H]1C(=O)C[C@@H](O)[C@@H]1/C=C/[C@H](O)COc1ccccc1`, for which the Potency entry is “inactive”.
Take `CC(=O)NC(C(=O)O[C@H]1CCC(C)(C)[C@@H]2CC=C3C(=O)OCC3(O)[C@@]12C)C(C)C` (some centres undefined): the Potency entry was “inactive”.
The same measure for `CCc1cc(C(N)=O)ccc1-n1nc(C(C)C)c2c(-n3cnc(-c4cnn(C)c4)c3)ccnc21`: 3.66 µM (active).
The same measure for `COc1ccc(CCO[C@@H]2O[C@H](CO[C@H]3OC[C@](O)(CO)[C@H]3O)[C@@H](OC(=O)/C=C/c3ccc(O)c(O)c3)[C@H](O[C@@H]3O[C@@H](C)[C@H](O)[C@@H](O)[C@H]3O)[C@H]2O)cc1OC`: “inactive”.
Consider `N#Cc1ccc(COC[C@H]2O[C@@H](n3c(NCc4ccc(Cl)c(Cl)c4)nc4c(N)ncnc43)[C@H](O)[C@@H]2O)cc1`, for which the Potency entry is “inactive”.
For the molecule `Fc1ccc(-c2cncc(CN3CCN(c4cccc5c4OCCO5)CC3)c2)cc1`, the Potency result is “inactive”.
The same measure for `C[C@H](CSC(=O)c1ccccc1)C(=O)N1C[C@@H](Sc2ccccc2)C[C@H]1C(=O)O`: “inactive”; for `COC(CCc1ccc(O)cc1)CC(=O)CCc1ccc(O)cc1` (centres undefined): “inactive”.
As for `CC(C)=C[C@@H]1[C@H](CO[C@@H]2O[C@H](CO)[C@@H](O)[C@H](O)[C@H]2O)C1(C)C`, the entry is “inactive”.
The same measure for `CN(C)C(=O)NC1(c2ccccc2)CCN(CCC[C@]2(c3ccc(Cl)c(Cl)c3)CCCN(C(=O)c3ccccc3)C2)CC1`: 18.4 µM (active); for `C/C(=C/C=C\C=C\Cc1cnco1)[C@@H](O)C(C)(C)C(N)=O`: “inactive”.
As for `C=C(NC(=O)C(=C)NC(=O)c1csc(C2=NC3c4csc(n4)C4NC(=O)c5csc(n5)C(C(C)(O)C(C)O)NC(=O)C5CSC(=N5)/C(=C/C)NC(=O)C(C(C)O)NC(=O)c5csc(n5)C3(CC2)NC(=O)C(C)NC(=O)C(=C)NC(=O)C(C)NC(=O)C(C(C)CC)NC2C=Cc3c(C(C)O)cc(nc3C2O)C(=O)OC4C)n1)C(N)=O` (centres undefined), the Potency result was “inactive”.
The same measure for `C[C@@H](N[C@H]1CCCC[C@@H]1NC(=O)c1ccc(Cl)cc1)c1cccc2ccccc12`: 23.1 µM (active).
As for `CCC/C=C/C=C/C1CC(O)C2(O)C(=O)OCC12` (centres undefined), the entry is “inactive”; as for `CC(=O)NCc1cccc(OC[C@@H](O)CNCCc2ccc(NS(=O)(=O)c3ccccc3)cc2)c1`, “inactive”; as for `CN(C)c1ccnc2sc3c(=O)n(N4CCCCCC4)cnc3c12`, “inactive”.
Consider `CC[N+]1(C/C2=C/CCCCCC2)CCC(NC(=O)C2c3cc(Cl)ccc3Oc3ccc(Cl)cc32)CC1` (centres undefined), for which the Potency result was “inactive”.
Consider `CC(C)(O)C(=O)N1CCN(c2ccc(C(F)(F)F)c(C3=C(c4c[nH]c5ccccc45)C(=O)NC3=O)c2)CC1`, for which the Potency result was “inactive”.
As for `CCOc1nc(NC(=O)Cc2cc(OC)ccc2OC)cc(N)c1C#N`, the entry is “inactive”.
As for `COc1ccc(C2Oc3c(OC)cc(CCCO)cc3C2COC2OC(CO)C(O)C(O)C2O)cc1OC` (centres undefined), the entry is “inactive”; as for `C=C(C(=O)OC)[C@@H]1CC=C2C=CC(=O)[C@H](C)[C@@]2(C)C1`, “inactive”; as for `CCC(CN)CC(C)CCNCC(O)CNCC(C)CC(CC)CN` (centres undefined), “inactive”.
Take `NS(=O)(=O)c1ccc(N2CCN(CC[C@@H]3OCCc4ccccc43)CC2)cc1`: the Potency result is “inactive”.
The same measure for `COc1c2c(nc3occc13)C(CC=C(C)C)(OC)C(O)CC2` (centres undefined): “inactive”; for `CCn1c(=O)c(-c2ccc(-c3cncs3)cc2Cl)cc2cnc(Nc3ccc(N4CCN(C)CC4)cc3)nc21`: 18.4 µM (active).
The same measure for `O=C(CN1C2=NCCN2c2ccccc21)c1ccc(-c2ccccc2)cc1`: 16.4 µM (active).
As for `COc1ccc(-c2csc(NC(=O)[C@H]3CCCCN3S(=O)(=O)c3ccc(C)cc3)n2)cc1`, the entry is “inactive”; as for `Cc1ccc(C(C)C)c(O[C@@H]2O[C@H](CO)[C@@H](O)[C@H](O)[C@H]2O)c1`, “inactive”; as for `COc1ccc(Cl)c(Nc2ncnc3cc(OCC4CCN(C)CC4)c(OC)cc23)c1`, “inactive”.
